CYP2C9 activ: increases human cytochrome P450 2C9 activity; activation factor at 5 µM; AID 1024; recombinant CYP2C9, luciferin-H conversion, luminescence; stronger effect = higher value; factor 1 = untreated enzyme, 0 = blocked; hit rate 1.4% among 96,000;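 active means activation factor of 2 or more for CYP2C9 at a 5 µM dose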;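 further: 0 = sulfaphenazole-blocked wells and 1 = vehicle-only wells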
CYP2C9 inhib: blocks human cytochrome P450 2C9. AID 777. hit rate 20% among 96,000. CYP2C9 Supersomes, luciferin-H conversion, luminescence. inhibition, % at 5 µM;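 active means blocking of liver enzyme CYP2C9 beyond about 50% at 5 µM, limit read from the data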
EphB4 antag: EphB4-ephrin-B2 interaction antagonism | EphB4 LBD / TNYL-RAW-Alexa532 peptide, fluorescence polarization | hit rate 0.15% among 97,000 | inhibition, % at 7 µM | AID 720 | P54760;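 active means inhibition above the screen-wide mean inhibition plus 3 SD, cut at about 15% in these data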;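 further: 0% = DMSO wells and 100% = excess unlabeled TNYL-RAW peptide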
CYP2C19 act: increases human CYP2C19 enzyme activity | P33261 | activation factor at 5 µM | recombinant CYP2C19, luciferin-H EGE luminescence; stronger effect = higher value; 0 = fully inhibited enzyme, 1 = untreated enzyme | 96,000 tested, under 10 active;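 active means activation factor of at least 2 at 5 µM in the primary screen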;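 further: 0 = wells with 2.5 mM tranylcypromine and 1 = vehicle-only wells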
Target sequence (P33261 whole entry, looked up): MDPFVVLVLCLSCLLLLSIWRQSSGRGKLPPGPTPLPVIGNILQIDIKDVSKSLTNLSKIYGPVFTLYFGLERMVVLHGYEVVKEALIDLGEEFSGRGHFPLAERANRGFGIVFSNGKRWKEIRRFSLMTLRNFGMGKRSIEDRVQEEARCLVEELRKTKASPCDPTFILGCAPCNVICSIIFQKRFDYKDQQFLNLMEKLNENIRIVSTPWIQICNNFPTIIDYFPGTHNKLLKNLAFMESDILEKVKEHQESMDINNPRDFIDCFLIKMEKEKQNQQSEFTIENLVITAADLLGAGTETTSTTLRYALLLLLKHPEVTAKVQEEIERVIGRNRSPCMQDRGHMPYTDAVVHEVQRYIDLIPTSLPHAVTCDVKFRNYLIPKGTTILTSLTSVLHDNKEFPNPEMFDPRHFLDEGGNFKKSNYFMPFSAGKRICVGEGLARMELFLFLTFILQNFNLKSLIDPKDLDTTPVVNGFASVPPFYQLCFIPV
CYP2C19 inhib: human CYP2C19 inhibition; P33261; CYP2C19 Supersomes, luciferin-H EGE luminescence, 30 min; inhibition, % at 5 µM; hit rate 21% among 96,000; AID 778;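 active means CYP2C19 inhibition above a set limit at 5 µM in the primary screen, cut at about 50% in these data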;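 further: plate controls were negative control wells for no effect and 2.5 mM tranylcypromine positive control for full effect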
Starred values were filed as active, the others as inactive; [ ] = remark or other dose. Shown are actives, neighbours in structure and some others; about 27% of the full set was active somewhere.

What do the screens show for `O=C(Cc1cccs1)N(Cc1ccco1)C1(C(=O)NC2CCCC2)CCCCC1`?
CYP2C9 activ: 0.4; CYP2C9 inhib: 60*; CYP2C19 act: 0.6; CYP2C19 inhib: 45

What do the screens show for `O=Cc1ccc(N2CCCC2)c(F)c1`?
CYP2C9 activ: 0.9; CYP2C9 inhib: 12; EphB4 antag: -3; CYP2C19 act: 0.5; CYP2C19 inhib: 49

What do the screens show for `O=C(Nc1ccccc1N1CCCCC1)c1ccc(N2C(=O)c3ccccc3C2=O)cc1`?
CYP2C9 activ: 0.5; CYP2C9 inhib: 55*; EphB4 antag: 0; CYP2C19 act: 0.5; CYP2C19 inhib: 49

Results for N#Cc1cnn(Cc2ccccc2)c1/N=C/N1CCOCC1 ?
CYP2C9 activ: 1; CYP2C9 inhib: -3; EphB4 antag: -5; CYP2C19 act: 0.9; CYP2C19 inhib: 11

Results for CCOC(=O)c1sc(NC(=O)c2cncc(Br)c2)nc1C ?
EphB4 antag: 1

What do the screens show for `COC(=O)C1=C(C(=O)OC)SC(=C2C(=S)C(C)(C)N(C(=O)CC(C)C)c3ccccc32)S1`?
CYP2C9 activ: 0.7; CYP2C9 inhib: 29; EphB4 antag: -4; CYP2C19 act: 0.3; CYP2C19 inhib: 70*

How did CC1=C(C(=O)Nc2ccccc2)C(c2ccccn2)n2nc(CCCO)nc2N1 (stereo not drawn) do in these assays?
CYP2C9 activ: 1.1; CYP2C9 inhib: -10; CYP2C19 act: 1.2; CYP2C19 inhib: -20

What do the screens show for `CC1=CCC2C(=O)N(c3ccc(C)cc3)C(=O)C2C1` (stereo not drawn)?
CYP2C9 activ: 0.8; CYP2C9 inhib: 23; EphB4 antag: 0; CYP2C19 act: 0.4; CYP2C19 inhib: 64*

What do the screens show for `Cc1nn(C(C)C(=O)NCc2ccccc2Cl)c(=O)c2c1sc1ccccc12` (stereo not drawn)?
CYP2C9 activ: 0; CYP2C9 inhib: 97*; EphB4 antag: 3; CYP2C19 act: 0.1; CYP2C19 inhib: 88*

How did CCOC(=O)c1cc2sccc2n1CC(=O)c1ccc2c(c1)OCCO2 do in these assays?
CYP2C9 activ: 0; CYP2C9 inhib: 96*; EphB4 antag: -2; CYP2C19 act: 0.1; CYP2C19 inhib: 93*

What do the screens show for `Cc1ccc(C(=O)C2=C(O)C(=O)N(c3ncccn3)C2c2cccc(Cl)c2)o1` (stereo not drawn)?
CYP2C9 activ: 0.7; CYP2C9 inhib: 29; CYP2C19 act: 1; CYP2C19 inhib: -1

Results for COc1ccc(N/C(N)=N/c2nc(CSc3ccc(C)cc3)cc(=O)[nH]2)cc1 ?
CYP2C9 activ: 0.7; CYP2C9 inhib: 29; EphB4 antag: 7; CYP2C19 act: 0.6; CYP2C19 inhib: 37

What do the screens show for `COc1ccc(CNC(=O)C2CCCN2S(=O)(=O)c2ccc(S(=O)(=O)N(C)C)cc2)cc1` (stereo not drawn)?
CYP2C9 activ: 0.7; CYP2C9 inhib: 30; CYP2C19 act: 0.9; CYP2C19 inhib: 9

Results for CCc1c(C)c(C#N)c2nc3ccccc3n2c1NCC1CCCO1 (stereo not drawn) ?
CYP2C9 activ: 0.6; CYP2C9 inhib: 44; EphB4 antag: -8; CYP2C19 act: 1; CYP2C19 inhib: -2

How did C=CCN1C(=O)C(Cc2ccccc2)S/C1=N/N=C/c1cccs1 (stereo not drawn) do in these assays?
CYP2C9 activ: 0.3; CYP2C9 inhib: 68*; EphB4 antag: 2; CYP2C19 act: 0.8; CYP2C19 inhib: 23

What do the screens show for `Cc1ccc(-c2nnn(CC(=O)NCCc3ccc4c(c3)OCO4)n2)o1`?
CYP2C9 activ: 0.1; CYP2C9 inhib: 89*; EphB4 antag: 0; CYP2C19 act: 0.4; CYP2C19 inhib: 60*

How did CCn1c(SCC(=O)Nc2ccc(S(N)(=O)=O)cc2)nnc1-c1ccccc1OC do in these assays?
CYP2C9 activ: 1.1; CYP2C9 inhib: -11; EphB4 antag: 5; CYP2C19 act: 1; CYP2C19 inhib: -2

How did Cc1nc(C)c(-c2csc(NCc3ccco3)n2)s1 do in these assays?
CYP2C9 activ: 2.7*; CYP2C9 inhib: -169; EphB4 antag: 0; CYP2C19 act: 0.3; CYP2C19 inhib: 69*

Results for COc1ccc(/C=C\C(=O)c2c(O)ccc3c(C)cc(=O)oc23)cc1OC ?
CYP2C9 activ: 1.2; CYP2C9 inhib: -20; EphB4 antag: -1; CYP2C19 act: 0.3; CYP2C19 inhib: 68*

What do the screens show for `Cc1nn(Cc2ccccc2)c(Cl)c1C(=O)OCc1nnc(-c2ccccc2)o1`?
CYP2C9 activ: 0.1; CYP2C9 inhib: 86*; EphB4 antag: 4; CYP2C19 act: 0.1; CYP2C19 inhib: 92*

What do the screens show for `O=C1C(=O)N(CCCn2ccnc2)C(c2ccccn2)/C1=C(/O)c1ccccc1` (stereo not drawn)?
CYP2C9 activ: 0.5; CYP2C9 inhib: 49; CYP2C19 act: 0.9; CYP2C19 inhib: 8

Screens as filed in PubChem.
